Assay outcomes as filed in PubChem.
Pf growth 48h: P. falciparum growth inhibition at 48 hours (one generation). P. falciparum luciferase growth in erythrocytes, 48 h. Potency, µM (highest dose often 28.7 µM), for inactives: at the highest dose activity change, negative = inhibition, usual class: inhibitors. 310,000 tested, 5.9% active. AID 504832; also: potency is read from the fitted curve at half-maximal effect; % is scaled to controls: 0 for no effect and ±100 for the full control effect
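A one-generation exposure of luciferase-tagged malaria parasites in RPMI 1640/Albumax erythrocyte culture, 37 C and 5% CO2. Inhibition is inferred from decreased luminescence after adding detection reagent.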
Shiga toxin inh: inhibitors of Shiga toxin in Vero cells; Vero cells, Shiga toxin protein synthesis inhibition reporter; inhibition, % at 38.7 µM; 290,000 tested, 9.2% active; AID 2315; in the data active = inhibition mostly above about 28%, no sharp cut-off; inactive = mostly below about 43%; also: 0% is about no effect
CHX counter: counter-screen for Shiga toxin inhibitors: cycloheximide protein synthesis inhibition. 300,000 tested, 12% active. cell reporter, cycloheximide protein synthesis inhibition counterscreen. max response, %; in the data active = max response mostly above about 13%, no sharp cut-off; inactive = mostly below about 14%; also: read at 38.3 µM for the half of the compounds with a filed dose; 0% is about no effect
Pf growth 96h: P. falciparum growth inhibition at 96 hours; P. falciparum luciferase reporter growth, 96 h; Potency, µM (series often up to 28.7 µM), without a hit: at the top dose activity change, negative = inhibition, hits mostly inhibitors; 320,000 tested, 6.9% active; AID 504834; also: potency is read from the fitted curve at half-maximal effect; % is scaled to controls: 0 for no effect and ±100 for the full control effect
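Plates of compound plus infected erythrocytes (2% hematocrit, 0.05% parasitemia final) incubate 96 hours, 37 C, 5% CO2. Detection reagent added; reduced luminescence from the parasites' luciferase reporter flags inhibition.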
* = called active by the depositor; ? = inconclusive; nt = not tested or not shown. Most compounds without a hit are left out; they make up all but 21% or so of the library. Unless noted, calls follow the shape of the dose curve; as a rule, active = well fitted inhibition curve with a large enough effect; inconclusive = small, poorly fitted or top-dose-only effect, or another doubt; inactive = no such curve, though single readings can be large or run the other way.

SMILES | Pf growth 48h | Shiga toxin inh | CHX counter | Pf growth 96h
O=C(Nc1cc(Cl)ccc1-n1cncn1)C1CC1 | 1% | nt | nt | 19%
Nc1ccc(-c2cc(N)n(-c3ccccc3)n2)cc1 | 6.6µM* | 10 | 8 | nt
CCOc1ccc(CNC2CCCc3ccccc32)cc1 (stereo not given) | -29% | -3 | 1 | 0%
Cc1ccc(OCC(=O)NCCNC(=O)c2ccncc2)cc1C | -6% | -8 | -1 | ?
Cc1cccc(NC(=O)c2cccc(Cn3cc(Br)c([N+](=O)[O-])n3)c2)c1C | ? | 8 | -3 | ?
Cc1ccc(OCCNC(=O)c2cc(C(=O)NCCOc3ccc(C)cc3)cc([N+](=O)[O-])c2)cc1 | 12µM* | -15 | -1 | 1.2µM*
CC(=O)Oc1ccc(C(=O)Nc2cccc(-c3nnc(-c4ccco4)o3)c2)cc1 | ? | -11 | 13 | ?
CCN1CCN(CCCNC(=O)c2csc3c2CCCCC3)CC1 | 2% | -14 | -2 | 15µM*
COc1ccc(S(=O)(=O)Nc2nnc(Cc3ccc(OC)c(OC)c3)s2)cc1 | 56% | 21 | 9.2* | 45%
COc1ccc(C2(NC(C)=O)CCN(Cc3cccnc3)CC2)cc1 | -9% | -2 | -1 | 93%
Cc1cc(C)c(C#N)c(SCc2nnc(-c3ccccc3)o2)n1 | -14% | 92* | 40* | ?
NC(=O)C1CC(=O)N(CCc2ccc(F)cc2)C1 (stereo not given) | -5% | -15 | -2 | -1%
CCCCOc1ccc(Nc2nc(C)cc(C)c2C#N)cc1 | 7% | 7 | -1 | 10µM*
COc1cc(C(=O)NCC2CCCO2)ccc1OCc1ccccc1Cl (stereo not given) | ? | 37 | 16* | -2%
COc1ccc(NC(=O)CN2CCN(c3c(C)cc(C)cc3C)CC2)cc1 | 80% | nt | 2 | ?
CC(NC(=O)C1CCC1)c1ccccc1 (stereo not given) | -8% | 5 | -3 | nt
Cc1cccc(-c2noc(-c3ccccc3C(=O)NCC3CCCO3)n2)c1 (stereo not given) | 76% | 143* | 63* | 4%
CN(C)C(=O)CSc1ccc(S(=O)(=O)N2CCOCC2)cn1 | -15% | nt | nt | -30%
Cc1ccc(C(=O)Nc2nc3n(n2)C(c2ccccc2)CC(=O)N3)cc1 (stereo not given) | 34% | 8 | -2 | -1%
COc1cc(NC(=O)c2ccccc2OCc2ccccc2)cc(OC)c1OC | 9.3µM* | 5 | -3 | -19%
Cc1c(Cl)c([N+](=O)[O-])nn1CCCC(=O)Nc1ccc(Cl)cc1Cl | 35% | -2 | 1 | 12µM*
O=C(Nc1ccc(NC(=O)c2ccc(Cl)cc2Cl)cc1)c1ccc2c(c1)OCO2 | 27% | 10 | -1 | ?
CC1(c2nnc(Cc3ccccc3)o2)CC(c2ccccc2Br)=NO1 (stereo not given) | 12% | nt | nt | 33%
Cn1c(=O)c(C(=O)NCC2CCCO2)c(O)c2ccccc21 (stereo not given) | ? | 45 | 27* | 4%
Cc1ccc(NC2CCCN(C(=O)CCCN3CCCCC3=O)C2)cc1C (stereo not given) | ? | 21 | 13* | ?
SMILES | Pf growth 48h | Shiga toxin inh | CHX counter | Pf growth 96h
CCOC(=O)N1CCN(C(=O)c2oc3ccc(S(=O)(=O)N(CC)CC)cc3c2C)CC1 | 5.2µM* | -4 | 6 | -10%
CC1C/C(=N\NC(=O)c2ccc(NS(=O)(=O)c3ccc(Br)cc3)cc2)CC(C)(C)C1 (stereo not given) | -14% | 17* | 12 | ?
O=C(c1ccc(Br)cc1)N1CCCc2ccccc21 | 6% | 20 | -3 | -22%
CCN(CC)S(=O)(=O)c1ccc(-c2nnc(SCC(C)=O)o2)cc1 | nt | 11 | -1 | ?
Cn1cc(C(=O)CCl)c2ccccc21 | ? | 3 | 2 | ?
Cc1nc2c(ccc3nc(NC(=O)Cc4ccccc4)sc32)s1 | 1% | 36* | 36* | -16%
COc1ccc(-c2nc(SCc3ccccc3)n(C(=O)c3ccco3)n2)cc1 | 26% | 11 | 26* | -11%
C[C@@H](C(=O)Nc1nc2ccc(F)cc2s1)N1C(=O)C2CC=CCC2C1=O (stereo not given in full) | ? | 57 | 23* | 11%
O=C(NN=C1CCCC1)c1cccc(O)c1 | 58% | 76* | 47* | -33%
COc1ccc(C(=O)/C=C/c2cn(CC(O)CN3CCOCC3)c3ccccc23)cc1 (stereo not given) | ? | 13 | 12* | 5.2µM*
COc1ccc(-n2cc(CNCCCn3ccnc3)c(-c3cccc(F)c3)n2)cc1 | 1.5µM* | 5 | 1 | -13%
O=C1C[C@@H]2c3c(cccc3CN1Cc1ccc(F)cc1)C[C@@H](O)[C@H]2O | 25% | nt | nt | 0%
COc1cccc(-c2cn3nc4c(nc3n2)CCCC4)c1 | -53% | 27 | 16* | -51%
Cc1ccc2[nH]c(=O)c(CNS(=O)(=O)c3ccccc3)c(-c3ccccc3)c2c1 | -14% | -8 | -3 | 94%
COc1cc(-c2nnc(COC(=O)CSc3cc(C)c4ccccc4n3)o2)cc(OC)c1OC | ? | -9 | -3 | 2%
COc1ccc(N2CCN(c3cnc4ccccc4n3)CC2)cc1 | 46% | 70* | 37* | 84%
CN1CCN(CCNC(=O)c2ccc3nc(-c4ccc(F)cc4)c(-c4ccc(F)cc4)nc3c2)CC1 | 9.3µM* | -10 | -5 | ?
CCOC(=O)CCN(Cc1ccccc1)S(=O)(=O)c1csc(C(N)=O)c1 | 18% | -4 | -1 | -18%
Cc1ccc(NC(=O)CS(=O)CC(=O)Nc2ccccc2-c2ccc(C)o2)cc1 (stereo not given) | 0% | -7 | 0 | ?
O=C(NC1CCCC1)c1cccc(Cl)c1 | 0% | 14 | 7 | 16%
CCC(=O)Nc1nnc(CSCc2ccccc2)s1 | -2% | 11 | 6 | 11%
Cc1cccnc1NC(=O)c1ccc2c(c1)OCCO2 | 87% | nt | nt | 158%
C=CCNC(=S)NNC(=O)Cn1c(-c2ccccc2)cc(=O)n2ncnc12 | 12% | 8 | -1 | 7%
CC(=O)C1=C(C)Nc2ncnn2C1c1ccccc1 (stereo not given) | 32% | -2 | 0 | 0.33µM*
CC(=O)N1CCN(C(=O)c2ccc(Cl)c(NC(=O)c3cccs3)c2)CC1 | -6% | nt | nt | 11%
SMILES | Pf growth 48h | Shiga toxin inh | CHX counter | Pf growth 96h
Cc1ccc(S(=O)(=O)N2CCOCC2)cc1NC(=O)C1=NN(c2ccccc2)C(=O)CC1 | ? | -3 | 0 | ?
Cn1c(/N=C/c2c[nH]c3ccccc23)nc2ccccc21 | 12% | 18 | 2 | 21%
Cc1cccc(OCC(=O)O/N=C(\N)Cc2cccs2)c1 | -2% | -6 | -4 | 41%
CNc1nc(-c2ccc(Cl)cc2)cs1 | 83% | 76* | 27* | 18%
COc1ccc(Cc2nc3c4c(ncn3n2)Oc2ccc3ccccc3c2C4c2ccc(OC)c(OC)c2)cc1 (stereo not given) | 1.7µM* | -5 | -3 | ?
O=C(N/N=C/c1ccccn1)C(O)c1ccccc1 (stereo not given) | 9% | -16 | -2 | 25%
